CYP2C19 activ: activators of human cytochrome P450 2C19. P33261. recombinant CYP2C19, luciferin-H EGE luminescence; stronger effect = higher value; 0 = fully inhibited enzyme, 1 = untreated enzyme. activation factor at 5 µM. 96,000 tested, under 10 active. AID 1025;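 active = activation factor of at least 2 at 5 µM in the primary screen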;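 also: 0 = wells with 2.5 mM tranylcypromine and 1 = vehicle-only wells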
CYP2C19 inhib: inhibitors of human CYP2C19; P33261; CYP2C19 Supersomes, luciferin-H EGE luminescence, 30 min; inhibition, % at 5 µM; 96,000 compounds, 21% hits; AID 778;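 active = CYP2C19 inhibition above a set limit at 5 µM in the primary screen, cut at about 50% in these data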;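 also: plate controls were negative control wells for no effect and 2.5 mM tranylcypromine positive control for full effect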
hDAT+cocaine: changed human dopamine transporter uptake under cocaine IC80 | Q01959 | LLC-PK1 hDAT cells, [14C]-dopamine uptake with cocaine IC80; actives deviate in either direction | B-score at 10 µM | 110,000 compounds, 1.3% hits;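 active = Z score or B-score, a plate-position-corrected score, falls beyond the plate's 99.7% confidence bounds, in either direction; inactive = both scores lie inside the 99.7% bounds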;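 also: scored against the spread of the other compound wells on the same plate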
CYP2C9 act: activators of human CYP2C9. P11712. recombinant CYP2C9, luciferin-H conversion, luminescence; stronger effect = higher value; factor 1 = untreated enzyme, 0 = blocked. activation factor at 5 µM. 96,000 compounds, 1.4% hits. AID 1024;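 active = activation factor of 2 or more for CYP2C9 at a 5 µM dose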;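 also: 0 = sulfaphenazole-blocked wells and 1 = vehicle-only wells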
CYP2C9 inhib: human CYP2C9 inhibition. P11712. CYP2C9 Supersomes, luciferin-H conversion, luminescence. inhibition, % at 5 µM. 96,000 compounds, 20% hits. AID 777;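 active = blocking of liver enzyme CYP2C9 beyond about 50% at 5 µM, limit read from the data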
D1 mod: D1 dopamine receptor (human) allosteric modulation. P21728. HEK293 D1, CRE-luciferase, dopamine EC30 potentiation; actives deviate in either direction. B-score at 10 µM. 58,000 compounds, 5.9% hits. AID 641;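 active = luminescence count or its row- and column-corrected plate score outside the 99.7% band of the plate's sample wells, on either side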
Target sequence (P21728 whole entry, looked up): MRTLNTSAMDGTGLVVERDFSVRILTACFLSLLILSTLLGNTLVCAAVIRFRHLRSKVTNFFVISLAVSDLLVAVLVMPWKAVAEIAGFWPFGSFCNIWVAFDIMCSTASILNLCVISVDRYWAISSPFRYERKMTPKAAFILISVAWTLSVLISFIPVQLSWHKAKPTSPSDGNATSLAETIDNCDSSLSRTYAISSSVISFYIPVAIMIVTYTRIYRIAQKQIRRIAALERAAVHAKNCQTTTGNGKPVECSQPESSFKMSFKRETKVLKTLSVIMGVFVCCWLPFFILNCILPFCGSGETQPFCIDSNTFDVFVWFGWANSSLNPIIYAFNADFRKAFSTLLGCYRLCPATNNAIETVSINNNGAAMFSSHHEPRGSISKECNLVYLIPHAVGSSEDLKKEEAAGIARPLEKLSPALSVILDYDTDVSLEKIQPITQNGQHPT
Active calls of the source: *; · = no result given. Sampled rows, rich in hits. Any-hit rate of the full collection: about 28%.

SMILES	CYP2C19 activ	CYP2C19 inhib	hDAT+cocaine	CYP2C9 act	CYP2C9 inhib	D1 mod
COC(=O)NCC12CC3CC(C1)CC(CNC(=O)OC)(C3)C2	0.6	38	-1.2	1.1	-13	·
COc1ccc(NC(=O)CCNS(=O)(=O)c2ccc3c(c2)CCC(=O)N3)cc1	0.7	30	0.017	0.6	41	·
Clc1cccc(Cl)c1CSc1nnc(CN2CCOCC2)n1-c1ccccc1	0.7	33	2.1	0.9	7	·
COc1ccc(CNc2nc3ccccc3n2Cc2ccccc2)cc1OC	0.5	53*	2.1	0.3	66*	·
O=Nc1c(O)n(Cc2ccc(Cl)cc2)c2ccccc12	0.2	84*	-1.4	0.1	90*	·
CCCS(=O)(=O)N1CCCC(C(=O)NC2CCCC(C)C2C)C1 (stereo not drawn)	0.4	56*	-0.091	0.6	37	-0.096
CCOC(=O)c1c(C)oc2c1c(C(c1cccnc1)N1CCN(C)CC1)c(O)c1ccccc12 (stereo not drawn)	0.4	63*	·	0.8	16	-0.73
CCC(=O)Nc1ccc2c(c1)ncn2-c1ccc(OC)cc1	·	·	2.9*	·	·	·
COC(=O)CSc1ncccc1-c1nc2ccccc2[nH]1	0.4	59*	0.91	0.6	43	-3.6
Cc1cccc(Sc2c(C=O)c3ccccc3n2C)c1	0.2	81*	-0.19	0.2	77*	·
O=C(CC1SC(=Nc2ccccc2)N(CCCO)C1=O)Nc1ccc(Cl)cc1 (stereo not drawn)	0.3	73*	0.28	0.1	88*	-0.64
CCCn1c(N)c(Sc2ccc(Cl)cc2)c(=O)n(CCC)c1=O	0.1	90*	1.4	0.4	58*	0.55
COc1cc(C(=O)NCCC2=CCCCC2)cc(OC)c1OC	0.2	75*	-0.051	0.7	32	-0.23
N#CCCNC(=O)CCN1CCOCC1	1.2	-21	-0.0023	1.1	-12	0.45
Cc1cccc(NC(=O)C2CCCN(C(=O)Nc3ccccc3)C2)c1C (stereo not drawn)	0.7	27	1.4	0.8	23	-0.17
COc1cccc(NC(=O)COc2ccc(N3CC(C(=O)NCC(C)C)CC3=O)cc2)c1 (stereo not drawn)	0.9	12	-0.022	0.6	44	-0.096
Cc1ccc(S(=O)(=O)NCCSc2nnnn2-c2ccccc2)cc1	·	·	1.1	·	·	·
CCN1CCN(c2nc(SC)nc3sc4c(c23)CC(C)(C)OC4)CC1	0.6	43	0.15	0.4	57*	0.046
O=C(NCc1ccco1)C(c1cccs1)N(Cc1ccccc1)C(=O)Cn1nnc2ccccc21 (stereo not drawn)	0.7	30	-0.69	0.9	5	-0.47
Cc1cnc(C(=O)Nc2ccccc2-c2ccc(C)o2)cn1	1	-4	0.19	0.1	89*	·
Nc1ccc(C(=O)N/N=C\c2cc(N=Nc3cccc4ccccc34)ccc2O)cc1	0.9	12	0.0086	0.9	14	·
CC(Oc1ccccc1)C(=O)Nc1cccc(-c2nc3ccccc3[nH]2)c1 (stereo not drawn)	0.2	79*	-0.019	0	98*	·
O=C(NCc1ccccn1)c1ccc(Cl)s1	0.7	26	0.49	0.8	16	·
O=C(CSc1nc2ccccc2o1)Nc1nc2ccccc2s1	0.9	10	-1.6	0.9	12	0.4
Cc1ccc(NC(=O)CSc2nc(NS(=O)(=O)c3ccccc3)cc(=O)[nH]2)cc1	0.8	23	0.39	0.4	61*	·
SMILES	CYP2C19 activ	CYP2C19 inhib	hDAT+cocaine	CYP2C9 act	CYP2C9 inhib	D1 mod
COc1ccc([N+](=O)[O-])cc1NC(=O)CSc1ccccc1	0.1	93*	-1.2	1.2	-20	·
FC(F)(F)c1cnc(Nc2ccc(N3CCOCC3)cc2)c(Cl)c1	0.6	40	1.2	1.6	-63	-0.21
COc1ccc(S(=O)(=O)n2nc(OCc3cccs3)cc2N)cc1	·	·	-0.49	·	·	·
Cn1nc(C(F)(F)F)c(/C=N/OC(=O)c2ccccc2)c1Sc1ccc(Cl)cc1	0.7	34	0.038	0.1	89*	·
CCCNC(=O)NC(=O)CSc1nc2cc(C(=O)OC)ccc2c(=O)n1-c1ccccc1	1	-3	-0.28	1	5	·
CC(C)(C)C(=O)NCCCc1ccccc1	0.7	32	0.023	0.9	13	·
C=CCn1c(-c2ccc(OC)cc2)nc2ccccc21	0.3	73*	-0.038	0.2	76*	-1.7
O=C(NC(CO)c1ccccc1)c1ccco1 (stereo not drawn)	1	3	0.013	0.8	18	·
O=C(Nc1ccccc1)OCN1C(=O)c2ccccc2C1=O	0.8	21	0.0053	1.3	-27	·
CC1(C)NC(=O)N(CCOCCSc2ccccc2)C1=O	0.1	86*	0.62	0.6	39	0.08
COC(=O)C1=CN(CCCN2CCCC2=O)C=C(C(=O)OC)C1c1ccccc1C(F)(F)F	0.9	7	-0.72	0.6	45	·
CCCCNC(=O)C1c2ccccc2C(=O)N(c2ccc(OC)cc2)C1c1ccc(OC)cc1 (stereo not drawn)	0.9	14	-7.8*	0.6	42	·
O=C(CN1CCN(c2ccccn2)CC1)NC(=O)NC1CCCCC1	0.9	10	-0.42	0.6	44	-0.035
CCc1nccn1S(=O)(=O)c1ccc(OC)c(C)c1C	0.3	71*	-1.3	1.1	-9	·
COc1cccc2c1C(=O)O/C2=C/c1ccc2c(c1)OCO2	0.4	62*	-0.55	0.5	55*	·
COc1ccc(Cl)cc1NC(=O)C1CCCO1 (stereo not drawn)	0.7	29	0.075	3.1*	-214	1.3
CC(C)CCn1c(CN2CCN(c3cccc(Cl)c3)CC2)nc2c1c(=O)n(C)c(=O)n2C	·	·	-0.66	·	·	-0.071
CCOC(=O)Cc1csc(NC(=O)c2sc3nc4c(C)cc(C)cc4cc3c2N)n1	0.7	28	-0.19	0.4	59*	·
Cc1nc2ccccc2n1CC(=O)OCC(=O)NCCc1ccccc1	1.2	-17	0.6	1.2	-15	·
CCOc1ccccc1C1C(C#N)=C(N)Oc2n[nH]c(CC)c21 (stereo not drawn)	0.6	41	-0.21	0.7	33	1.1
Cc1c(N=C/C=C2/N(C)c3ccccc3C2(C)C)c(=O)n(-c2ccccc2)n1C	·	·	0.16	·	·	·
CCOc1ccc(NC(=O)N(CCCN2CCOCC2)Cc2cccnc2)cc1	0.2	78*	1.2	0.5	54*	·
Nc1ccc(N2CCN(C(=O)c3cccs3)CC2)cc1	0	97*	0.27	0.3	71*	·
COc1ccc(S(=O)(=O)N2CCC(C(=O)Nc3cccc(C(C)=O)c3)CC2)cc1C	0	97*	0.93	1.8	-78	-0.32

From PubChem
